Among the data in PubChem BioAssay (NCI) are growth inhibition values, retold here.

Compounds without any hit were thinned out: in the full panel of roughly 79,000, 15% have a hit. A number with no mark means an inactive call. Cut-off read from the data, not from the text of the source: active = growth inhibition above about 70%; inactive = the rest.

This test is described as follows: NCI Yeast Anticancer Drug Screen. Data for the bub3 strain (AID 167). The conditions noted are these: S. cerevisiae bub3 mutant strain, at 50.0 µM, active compounds read high. The method, boiled down:
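Screening used yeast with an engineered genetic alteration affecting cell cycle control. Compound-exposed cultures were compared with vehicle cultures, and reduced growth was taken as inhibition.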
Regarding `CN1C/C(=C/c2ccc(N(C)C)cc2)C(=O)/C(=C/c2ccc(N(C)C)cc2)C1`, the growth inhibition is -3.7%.
For the compound `CCOC(=O)c1nc2ccccc2nc1NCc1ccc(Cl)cc1Cl`, the growth inhibition was -16.6%.
As to `N#CC(C#N)=Cn1c(=S)[nH]c2ccc([N+](=O)[O-])cc21`, the growth inhibition is -9%.
On to `Cn1c(=O)c2nc3c(=O)n(C)c(=O)n(CC(N)=O)c3nc2n(C)c1=O`, for which the growth inhibition was 12.1%.
For the compound `CCOC(=O)C(Cc1ccc(N=NN(C)C)cc1)NC(=O)CC1c2ccccc2-c2ccccc21` (stereo unspecified), the growth inhibition is 47.6%.
For the compound `[Cu+2].[Cu+2].[O-]c1ccccc1C=Nc1ccccc1[O-].[O-]c1ccccc1C=Nc1ccccc1[O-]`, the growth inhibition is 2.1%.
With `NC(C1SCCS1)C(O)C(O)C(O)CO` (stereo unspecified), the growth inhibition was 3.1%.
As for `NS(=O)(=O)c1nc(S(=O)(=O)O)c2[nH]cnc2n1`, the growth inhibition was -45.3%.
With `COc1cc(C=O)c([N+](=O)[O-])cc1OC`, the growth inhibition was -8.5%.
Take `CC(NC(=O)C(C)NC(=O)C(N)CCP(C)(=O)O)C(=O)O` (stereo unspecified): the growth inhibition is -12.2%.
For the compound `Cc1c[n+]([O-])cc(C)c1N=Nc1ccc(N(C)C)cc1`, the growth inhibition is 11.9%.
As for `C[n+]1ccccc1C(=O)O`, the growth inhibition is 31.3%.
Take `CC(O)CNCc1ccc(N(C)C)cc1` (stereo unspecified): the growth inhibition was -4.65%.
Take `CC(=O)Nc1cc2c(cc1C=O)OCO2`: the growth inhibition was -2.5%.
Regarding `COc1cccc(C2c3cc4c(cc3OC(N3CCCCC3)C2C)OCO4)c1OC` (stereo unspecified), the growth inhibition is 63%.
Take `COC(=O)c1ccc(SCCC(=O)CNc2nc(N)nc(N)c2[N+](=O)[O-])cc1`: the growth inhibition is -0.2%.
